This is an account of results in PubChem BioAssay AID1671192 (National Center for Advancing Translational Sciences (NCATS), 2021).

Each structure is given as a SMILES string. Inconclusive results are not listed. Calls of active or inactive are those of the source. Calls come from the whole dose curve; as a rule, active = well fitted curve in the direction sought with a large enough effect; inconclusive = small, poorly fitted or top-dose-only effect, or another doubt; inactive = no such curve, though single readings can be large or run the other way.

Chain of Polyunsaturated fatty acid lipoxygenase ALOX15 (Homo sapiens) (P16050 whole entry, looked up): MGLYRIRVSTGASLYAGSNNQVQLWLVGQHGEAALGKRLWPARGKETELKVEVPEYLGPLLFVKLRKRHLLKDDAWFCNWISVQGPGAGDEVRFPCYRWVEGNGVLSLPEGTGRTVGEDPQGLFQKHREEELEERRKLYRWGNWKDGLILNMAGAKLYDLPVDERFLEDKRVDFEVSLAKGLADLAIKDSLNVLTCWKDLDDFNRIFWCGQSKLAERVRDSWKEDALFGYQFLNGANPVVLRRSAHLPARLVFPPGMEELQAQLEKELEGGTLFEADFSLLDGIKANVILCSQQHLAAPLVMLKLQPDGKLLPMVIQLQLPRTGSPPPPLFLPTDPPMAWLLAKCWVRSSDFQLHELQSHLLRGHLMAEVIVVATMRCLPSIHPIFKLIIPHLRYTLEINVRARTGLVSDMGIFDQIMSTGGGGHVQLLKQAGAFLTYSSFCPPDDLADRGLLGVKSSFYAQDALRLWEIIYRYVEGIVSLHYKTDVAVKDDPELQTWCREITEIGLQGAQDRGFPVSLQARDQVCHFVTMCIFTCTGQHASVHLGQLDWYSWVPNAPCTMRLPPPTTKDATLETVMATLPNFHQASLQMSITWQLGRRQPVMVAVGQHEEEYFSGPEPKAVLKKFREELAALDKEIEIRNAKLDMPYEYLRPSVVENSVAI

This experiment concerns the target Polyunsaturated fatty acid lipoxygenase ALOX15 (Homo sapiens) (UniProt P16050). Briefly: Counterscreen qHTS for inhibitors of human arachidonate 12S-lipoxygenase (ALOX12): ALOX15 Assay. Conditions: purified ALOX15 enzyme activity; series mostly up to 110 µM. The gist of the method:
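Purified human ALOX15 (15hLO-1) at 40 nM in 25 mM HEPES, 0.01% Triton X-100, pH 7.5, preincubated with compound 15 min at RT. Then 50 uM arachidonic acid for 30 min; hydroperoxide detected by Fe-xylenol orange as the 573/405 nm absorbance ratio.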
Background: The purpose of a counterscreen is to sort out artefacts and off-target activity.
On to `O=C(Nc1ccc(F)cc1)c1c[nH]c2cccnc12`, for which the call was inactive.
As for `CC(C)[S+](=O)([O-])N1CCN(c2ccc(Cl)nn2)C(=O)C1`, the entry is “inactive”; as for `O=c1[nH]c(C2CCN(Cc3ccc(-c4cccnc4)cc3)CC2)nc2ccc(F)cc12`, “inactive”.
To `N#Cc1ccc(CN2CCC3(CC(c4cccc(C(F)(F)F)c4)=NO3)C2)cc1` (stereo not drawn) belongs “inactive”; to `CC(C)Nc1ncnc2c1CN(C1CCCNC1)C(=O)CN2C` (stereo not drawn), “inactive”.
Consider `CC(C)NCCN1CCCC1`, for which the outcome was inactive.
As for `Cc1ccc(-c2ccccc2CN)c(C)c1`, the entry is “inactive”; as for `Cc1ccc(CN2CCC3(Cc4ccccc4CNC3=O)C2)cc1C` (stereo not drawn), “inactive”; as for `COc1cccc(N2C(=O)NC(=NC3CCCCC3)C23CCCN([S+](=O)([O-])c2cccc(C(F)(F)F)c2)C3)c1` (stereo not drawn), “inactive”.
Take `COCCNc1ncnc2c1CN(C1CCCNCC1)C(=O)CN2C` (stereo not drawn): the outcome was inactive.
To `C[C@H](C(=O)N1Cc2ccccc2CC2(CCN(Cc3ccncc3)C2)C1)c1ccccc1` (stereo partly drawn) belongs “inactive”.
To `O=C1NC2(Cc3ccccc31)CN(C(=O)c1ccccc1F)C2` belongs “inactive”; to `COCCNc1nc2c([S+](=O)([O-])c3cc(OC)ccc3OC)nnn2c2ccccc12`, “inactive”; to `O=S(=O)(c1ccccc1)N1Cc2ccccc2CC2(CCN(Cc3cccnc3)C2)C1` (stereo not drawn), “inactive”.
To `CCOCCNc1ncnc2c1CN(C1CCNCC1)C(=O)CN2C` belongs “inactive”.
For `CN1CC(=O)N(c2ccc(Cl)cc2)Cc2c(NC3CCNCC3)ncnc21`, the compound was classed as inactive.
As for `COc1ccc(-c2cc(C(=O)NCC(C)C)c3c(C)nn(-c4ccccc4)c3n2)cc1`, the entry is “inactive”; as for `CC(C)[S+](=O)([O-])N1CCCC1c1nnc2n1CCNC2` (stereo not drawn), “inactive”.
To `Cc1ccc(-c2cccc(CN)c2)c(C)c1` belongs “inactive”; to `c1ccc(NCCN2CCCC2)cc1`, “inactive”; to `Cc1cc(C)cc(-c2ccc(CN3CCCC(c4nc5ccc(F)cc5c(=O)[nH]4)C3)cc2)c1` (stereo not drawn), “inactive”.
To `O=Cc1ccc(-c2ccc(F)cc2)cc1` belongs “inactive”.
As to `N#Cc1ccc(CN2CCC3(CN[S+](=O)([O-])c4cnccc4O3)C2)cc1` (stereo not drawn), the result was inactive.
To `O=C1NCc2ccccc2CC12CCN(Cc1cccc(F)c1F)C2` (stereo not drawn) belongs “inactive”; to `CNC(=O)c1cn2c(n1)CN([S+](C)(=O)[O-])CC2`, “inactive”; to `CN1CC(=O)N(C2CCCNCC2)Cc2c(NCCO)ncnc21` (stereo not drawn), “inactive”.
In the case of `COc1ccc(N2CC3CCC(C2)N3C(=O)NC(C)C)cc1`, the compound was classed as inactive.
To `Cc1ccc(C(=O)N2CCC3(CC(C(C)C)=NO3)C2)cc1` (stereo not drawn) belongs “inactive”.
To `O=C(NC1CCNCC1)c1cc(C2CC2)nc2onc(C3CCCN3)c12` (stereo not drawn) belongs “inactive”; to `O=C(c1ccccc1F)N1CCC2(C1)C(=O)N(c1ccccc1)c1ccccc12` (stereo not drawn), “inactive”; to `O=C1NCc2ccccc2CC12CCN(Cc1ccc(Cl)o1)C2` (stereo not drawn), “inactive”.
To `N#Cc1ccc(CN2CCn3c(nn(-c4cccc(Cl)c4)c3=O)C2)cc1` belongs “inactive”; to `O=C1Nc2ccccc2CC12CN(CC1CCCC1)C2`, “inactive”; to `O=C(c1cc(C2CC2)nc2c1c(C1CCCN1)nn2-c1ccccc1)N1CCC(F)CC1` (stereo not drawn), “inactive”.
Turning to `COCCNC(=O)c1cc(-c2ccc(OC)cc2)nc2onc(C3CCNC3)c12` (stereo not drawn), the result was inactive.
As for `CC(CO)Nc1ncnc2c1CN(C1CCCNCC1)C(=O)CN2C` (stereo not drawn), the entry is “inactive”.
To `Cc1ccc(-c2ccc(C=O)cc2)cc1Cl` belongs “inactive”.
As for `O=C1c2ccccc2CN1C1CCN(Cc2ccc(C(F)(F)F)cc2)CC1`, the entry is “inactive”.
